From PubChem BioAssay (NCATS)
Records with an inconclusive call do not appear. Active and inactive are the calls of the source. Unless noted, calls follow the shape of the dose curve; as a rule, active = well fitted curve in the direction sought with a large enough effect; inconclusive = small, poorly fitted or top-dose-only effect, or another doubt; inactive = no such curve, though single readings can be large; an effect the other way counts as inactive or inconclusive.

Columns and labels:
[1] = molecular target: Cytochrome P450 3A4 (Homo sapiens) (UniProt P08684); experiment: qHTS Assay for Inhibitors and Substrates of Cytochrome P450 3A4 (AID 884); also: % is scaled to controls: 0 for no effect and ±100 for the full control effect; nearly all actives have a fitted effect of over 50% in size
Cytochrome P450 3A4 (Homo sapiens), sequence (P08684 whole entry, looked up): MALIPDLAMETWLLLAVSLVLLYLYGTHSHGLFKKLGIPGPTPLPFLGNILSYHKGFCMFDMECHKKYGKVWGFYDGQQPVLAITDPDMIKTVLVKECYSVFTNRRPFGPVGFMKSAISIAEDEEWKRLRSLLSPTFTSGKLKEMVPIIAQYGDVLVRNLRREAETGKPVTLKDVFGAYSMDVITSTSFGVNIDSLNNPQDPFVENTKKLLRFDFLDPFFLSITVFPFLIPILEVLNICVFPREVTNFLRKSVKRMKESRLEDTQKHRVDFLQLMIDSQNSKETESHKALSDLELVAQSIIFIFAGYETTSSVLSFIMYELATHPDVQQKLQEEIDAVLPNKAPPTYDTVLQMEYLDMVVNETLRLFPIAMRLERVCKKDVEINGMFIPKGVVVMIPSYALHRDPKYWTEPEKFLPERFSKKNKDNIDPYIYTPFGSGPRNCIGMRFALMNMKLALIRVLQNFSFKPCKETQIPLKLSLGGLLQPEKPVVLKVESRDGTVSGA
Summary of the method: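 20 nM human CYP3A4 with 25 uM Luciferin-PPXE (at KM) in 200 mM KPO4, preincubated 10 min with compound; NADPH regeneration started a 60 min RT reaction. Luciferin detected by luminescence, normalized to 57 uM ketoconazole as full inhibition.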

[2] = Confirmation and Secondary Assay for Modulators of Hemoglobin Beta Chain Splicing at IVS2 654 locus (AID 910);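 also: HeLa cells stably carrying EGFP split by mutant beta-globin IVS2-654 intron; % of control where 0% means no effect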
Summary of the method: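 HeLa cells stably expressing EGFP interrupted by β-globin IVS2-654 intron, seeded overnight in Opti-MEM/2% FCS, then treated 2 days at 37 °C. Restored splicing read as total peak GFP intensity per well by laser scanning cytometry (488 nm excitation, 500–520 nm emission); 500 nM antisense PNA as control.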

[3] = Confirmation and Secondary Assay for Modulators of Hemoglobin Beta Chain Splicing at IVS2 705 locus (AID 930);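 also: HeLa cells stably expressing the EGFP-705 splicing reporter; GFP fluorescence per well restored by corrected splicing of the IVS2-705 intron in EGFP; % of control where 0% means no effect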
Summary of the method: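 Assay measures total GFP intensity per well in HeLa EGFP-705 cells after 2 days with compound; mis-splicing normally truncates EGFP, so fluorescence indicates corrected splicing.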

[4] = qHTS Assay for Lipid Storage Modulators (AID 1519; calls by dose curve); details: Drosophila S3 cells, BODIPY lipid droplet/cell ratio, laser cytometry, cells loaded with oleic acid
Summary of the method: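 Cells seeded at 5,000 per well were treated with compounds over a concentration series and loaded with oleic acid (400 uM, as added). Lipid droplet fluorescence (488 nm excitation, 500-530 nm channel) was read by laser-scanning cytometry and normalized to 20 uM Triacsin C.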

[5] = molecular target: ATP-dependent 6-phosphofructokinase (Trypanosoma brucei brucei) (UniProt O15648); experiment: qHTS Assay to Find Inhibitors of T. brucei phosphofructokinase: hit validation (AID 492961);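 also: luminescence reports ADP formed as PFK phosphorylates fructose-6-phosphate with ATP; % is scaled to controls: 0 for no effect and ±100 for the full control effect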
ATP-dependent 6-phosphofructokinase (Trypanosoma brucei brucei), sequence (O15648 whole entry, looked up): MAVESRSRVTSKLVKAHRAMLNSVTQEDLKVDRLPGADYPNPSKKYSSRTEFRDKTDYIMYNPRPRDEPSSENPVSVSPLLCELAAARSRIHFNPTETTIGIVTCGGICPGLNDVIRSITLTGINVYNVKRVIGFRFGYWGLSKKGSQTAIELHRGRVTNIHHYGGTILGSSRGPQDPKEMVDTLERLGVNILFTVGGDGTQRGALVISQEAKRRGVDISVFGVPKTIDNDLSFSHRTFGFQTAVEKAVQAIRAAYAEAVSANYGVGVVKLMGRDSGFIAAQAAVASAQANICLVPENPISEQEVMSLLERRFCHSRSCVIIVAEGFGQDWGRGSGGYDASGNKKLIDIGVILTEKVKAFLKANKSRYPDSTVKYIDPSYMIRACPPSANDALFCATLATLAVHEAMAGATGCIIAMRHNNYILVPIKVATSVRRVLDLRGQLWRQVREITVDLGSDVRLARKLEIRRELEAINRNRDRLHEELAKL
Summary of the method: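 Compounds titrated; %activity normalized to 0x and 1x enzyme controls, curve-fitted. Readout: ADP-Glo luminescence after 45 min room-temperature reaction of 1.25 nM PFK, 0.1 mM ATP, 0.5 mM F6P, pH 8.0.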

[6] = molecular target: Luciferin 4-monooxygenase (Photinus pyralis) (UniProt P08659); experiment: Biochemical firefly luciferase enzyme assay for NPC (AID 624030);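 also: purified P. pyralis luciferase at 10 nM with luciferin and ATP substrate; 0% = DMSO and -100% = full luciferase inhibition by PTC124 control; nearly all actives have a fitted effect of over 70% in size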
Luciferin 4-monooxygenase (Photinus pyralis), sequence (P08659 whole entry, looked up): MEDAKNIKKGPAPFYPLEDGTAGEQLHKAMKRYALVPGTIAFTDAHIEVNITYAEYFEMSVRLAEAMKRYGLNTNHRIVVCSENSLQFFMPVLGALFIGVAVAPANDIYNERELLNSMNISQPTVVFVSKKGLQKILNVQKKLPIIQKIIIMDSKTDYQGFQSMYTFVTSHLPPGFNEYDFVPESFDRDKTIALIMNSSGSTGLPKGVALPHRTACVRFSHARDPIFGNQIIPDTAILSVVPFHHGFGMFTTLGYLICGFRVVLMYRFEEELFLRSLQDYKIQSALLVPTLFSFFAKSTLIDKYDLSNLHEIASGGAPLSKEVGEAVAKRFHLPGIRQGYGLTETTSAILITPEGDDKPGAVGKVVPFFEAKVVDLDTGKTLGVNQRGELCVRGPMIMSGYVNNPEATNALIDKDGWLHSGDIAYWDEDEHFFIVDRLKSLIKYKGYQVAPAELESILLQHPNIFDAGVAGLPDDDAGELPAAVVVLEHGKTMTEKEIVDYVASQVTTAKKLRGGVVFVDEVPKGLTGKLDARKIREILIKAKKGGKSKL
Summary of the method: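 Purified P. pyralis luciferase at 10 nM in 50 mM Tris Acetate (final), luminescence read within 5 minutes of enzyme addition to compounds. Activity normalised to PTC124 versus DMSO; concentration-response curves classed by r2, magnitude and activity.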

[7] = qHTS profiling for inhibitors of Plasmodium falciparum proliferation (AID 504749); also: potency is read from the fitted curve at half-maximal effect;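 as to activity, negative = inhibition: 0% = DMSO vehicle and full inhibition = artemisinin control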; as to all read-outs here: nearly all actives have a fitted effect of over 60% in size; details: P. falciparum in erythrocytes, SYBR Green DNA, 72 h; for activity, negative = inhibition: at 12.8 µM (top of the series)
Summary of the method: (§1)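 P. falciparum-infected erythrocytes (0.3% parasitemia, 2.5% hematocrit) incubated with compound 72 h at 37 C, 5% CO2. Parasite DNA detected by SYBR Green after lysis, overnight at room temperature; normalised to 0.29 uM artemisinin and DMSO.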

[8] = test system: CP192; experiment: as above; details: P. falciparum in erythrocytes, SYBR Green DNA, 72 h; series mostly up to 28.7 µM
Summary of the method: as §1

[9] = test system: CP211; experiment: as above; details: P. falciparum in erythrocytes, SYBR Green DNA, 72 h; series mostly up to 28.7 µM
Summary of the method: as §1

[10] = test system: P94_40; experiment: as above; details: P. falciparum in erythrocytes, SYBR Green DNA, 72 h; series mostly up to 28.7 µM
Summary of the method: as §1

[11] = molecular target: Glucocorticoid receptor (Homo sapiens) (UniProt P04150); experiment: GR-GFP Redistribution (AID 450;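 active = compounds whose dose series gives a full or clear partial fitted curve of increased nuclear translocation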; also: potency is read from the fitted curve at half-maximal effect); details: U2OS GR-GFP nuclear translocation, laser cytometry, 2 h
Glucocorticoid receptor (Homo sapiens), sequence (P04150 whole entry, looked up, the tested form may be a part): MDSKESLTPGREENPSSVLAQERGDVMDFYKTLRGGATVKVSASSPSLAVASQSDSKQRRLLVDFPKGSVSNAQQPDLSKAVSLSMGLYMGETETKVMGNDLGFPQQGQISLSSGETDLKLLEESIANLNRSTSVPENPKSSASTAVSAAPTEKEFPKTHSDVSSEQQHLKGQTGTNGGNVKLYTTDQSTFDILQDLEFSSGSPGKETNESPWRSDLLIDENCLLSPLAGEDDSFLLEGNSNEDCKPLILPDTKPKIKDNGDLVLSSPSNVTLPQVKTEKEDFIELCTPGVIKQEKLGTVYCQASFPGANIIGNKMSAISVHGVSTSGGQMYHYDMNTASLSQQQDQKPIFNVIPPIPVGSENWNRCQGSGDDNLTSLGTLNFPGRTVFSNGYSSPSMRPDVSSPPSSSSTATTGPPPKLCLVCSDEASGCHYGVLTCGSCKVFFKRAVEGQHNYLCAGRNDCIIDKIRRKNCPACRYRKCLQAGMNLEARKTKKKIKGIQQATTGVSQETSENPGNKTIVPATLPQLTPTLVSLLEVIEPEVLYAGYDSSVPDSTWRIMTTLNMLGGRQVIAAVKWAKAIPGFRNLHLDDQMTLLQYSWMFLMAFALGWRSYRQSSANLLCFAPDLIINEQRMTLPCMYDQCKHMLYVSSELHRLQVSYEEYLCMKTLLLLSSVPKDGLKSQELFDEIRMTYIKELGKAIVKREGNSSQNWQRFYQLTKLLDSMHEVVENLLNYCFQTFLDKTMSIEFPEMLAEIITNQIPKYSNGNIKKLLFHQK

[12] = molecular target: Mitogen-activated protein kinase 10 (Mus musculus) (UniProt Q61831); experiment: JNK3 AlphaScreen Assay (AID 530; active = well fitted curve in either direction with a large enough effect, not every such curve was filed as active;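 also: kinase came from lysate of stimulated human HepG2 cells; signal reports phosphorylation of biotinylated GST-cJun 1-79 at Ser73 with 10 µM ATP; % is scaled to controls: 0 for no effect and ±100 for the full control effect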)
Summary of the method: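 Pre-activated (IL-1β/TNFα) JNK3 in HepG2 lysates phosphorylates biotin-GST-cJun(1-79), 10 uM ATP; anti-phospho-cJun(Ser73) AlphaScreen read at room temperature, pH 7.6 Tris buffer. Compounds pre-incubated 15 min as titrations.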

[13] = molecular target: Ubiquitin carboxyl-terminal hydrolase 1 (Homo sapiens) (UniProt O94782); experiment: Inhibitors of USP1/UAF1: Pilot qHTS (AID 504865);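 also: rhodamine fluorescence freed from ubiquitin-rhodamine substrate followed over time; top concentration of the series differs between compounds; % is scaled to controls: 0 for no effect and ±100 for the full control effect; nearly all actives have a fitted effect of over 35% in size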
Ubiquitin carboxyl-terminal hydrolase 1 (Homo sapiens), sequence (O94782 whole entry, looked up): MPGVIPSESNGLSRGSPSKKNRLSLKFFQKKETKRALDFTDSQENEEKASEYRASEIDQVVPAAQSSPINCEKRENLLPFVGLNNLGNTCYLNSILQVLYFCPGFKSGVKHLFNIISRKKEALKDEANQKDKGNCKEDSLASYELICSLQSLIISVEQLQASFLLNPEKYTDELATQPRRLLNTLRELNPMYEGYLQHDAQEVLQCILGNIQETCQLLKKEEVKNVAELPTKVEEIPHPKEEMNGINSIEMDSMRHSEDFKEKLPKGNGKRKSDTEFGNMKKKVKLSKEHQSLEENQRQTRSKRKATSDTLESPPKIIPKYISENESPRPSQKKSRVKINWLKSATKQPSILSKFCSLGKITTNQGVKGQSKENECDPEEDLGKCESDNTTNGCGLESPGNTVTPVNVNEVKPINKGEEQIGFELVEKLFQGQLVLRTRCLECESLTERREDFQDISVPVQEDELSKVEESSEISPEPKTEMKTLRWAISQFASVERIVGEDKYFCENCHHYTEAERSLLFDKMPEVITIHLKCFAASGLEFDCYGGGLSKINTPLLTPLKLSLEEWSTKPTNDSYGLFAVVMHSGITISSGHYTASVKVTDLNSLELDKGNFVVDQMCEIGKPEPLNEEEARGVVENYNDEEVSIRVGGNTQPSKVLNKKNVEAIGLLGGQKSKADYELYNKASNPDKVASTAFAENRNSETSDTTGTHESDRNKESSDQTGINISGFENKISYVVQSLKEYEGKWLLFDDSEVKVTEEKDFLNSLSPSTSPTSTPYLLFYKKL
Summary of the method: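 Deubiquitinase activity followed as kinetic rhodamine fluorescence release from 150 nM Ub-Rho. 1 nM USP1/UAF1 with compound, after 15 min room-temperature preincubation, in HEPES pH 7.8 buffer containing TCEP, EDTA, BSA and Tween-20.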

[14] = AP1 Signaling Pathway (AID 357; active = well fitted curve in either direction with a large enough effect, not every such curve was filed as active;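 also: ME-180 reporter cells stimulated with EGF at its EC50 level; % is scaled to controls: 0 for no effect and ±100 for the full control effect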)
Summary of the method: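 Read-out was the 460nm/530nm emission ratio (excitation 405nm) after CCF4 loading for 2.5 hours at room temperature. Cells carried an AP-1-driven beta-lactamase reporter, were stimulated with EC50 EGF plus compound for 5 hours, and AC50 values came from titrations.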

[15] = Stat Signaling Pathway (AID 446; active = well fitted curve in either direction with a large enough effect, not every such curve was filed as active;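 also: ME-180 cervical cancer cells given 40 pM IL-6 alongside compound; SIE-controlled beta-lactamase reporter measured as 460/530 nm FRET emission ratio; % is scaled to controls: 0 for no effect and ±100 for the full control effect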)
Summary of the method: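 Reporter line: ME-180 cervical carcinoma, SIE-beta-lactamase. Treatment: compound with 40 pM IL-6, 5 hrs, 37 C, in low-serum OPTI-MEM with 10 mM HEPES pH 7.3. Detection: 460/530 nm fluorescence.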

[16] = molecular target: Glucocorticoid receptor (Homo sapiens) (UniProt P04150); experiment: GR-EFC Redistribution (AID 451; calls by dose curve; also: potency is read from the fitted curve at half-maximal effect); details: CHO-K1 GR-EFC translocation, beta-gal luminescence, 2 h
Summary of the method: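 CHO-K1 cells expressing nuclear EA and GR-ED fragments of b-gal; compounds titrated up to 46 uM final, 2 h at 37 C. GR nuclear translocation read as complemented b-gal luminescence after 1 h RT detection.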

[17] = molecular target: 3',5'-cyclic-AMP phosphodiesterase 4B (Homo sapiens) (UniProt Q07343); experiment: qHTS Assay for Inhibitors of PDE-IV (AID 607; active = well fitted activation curve with a large enough effect in the main read-out, with a control signal flat, not every such curve was filed as active; also: % of control where 0% means no effect)
3',5'-cyclic-AMP phosphodiesterase 4B (Homo sapiens), sequence (Q07343 whole entry, looked up): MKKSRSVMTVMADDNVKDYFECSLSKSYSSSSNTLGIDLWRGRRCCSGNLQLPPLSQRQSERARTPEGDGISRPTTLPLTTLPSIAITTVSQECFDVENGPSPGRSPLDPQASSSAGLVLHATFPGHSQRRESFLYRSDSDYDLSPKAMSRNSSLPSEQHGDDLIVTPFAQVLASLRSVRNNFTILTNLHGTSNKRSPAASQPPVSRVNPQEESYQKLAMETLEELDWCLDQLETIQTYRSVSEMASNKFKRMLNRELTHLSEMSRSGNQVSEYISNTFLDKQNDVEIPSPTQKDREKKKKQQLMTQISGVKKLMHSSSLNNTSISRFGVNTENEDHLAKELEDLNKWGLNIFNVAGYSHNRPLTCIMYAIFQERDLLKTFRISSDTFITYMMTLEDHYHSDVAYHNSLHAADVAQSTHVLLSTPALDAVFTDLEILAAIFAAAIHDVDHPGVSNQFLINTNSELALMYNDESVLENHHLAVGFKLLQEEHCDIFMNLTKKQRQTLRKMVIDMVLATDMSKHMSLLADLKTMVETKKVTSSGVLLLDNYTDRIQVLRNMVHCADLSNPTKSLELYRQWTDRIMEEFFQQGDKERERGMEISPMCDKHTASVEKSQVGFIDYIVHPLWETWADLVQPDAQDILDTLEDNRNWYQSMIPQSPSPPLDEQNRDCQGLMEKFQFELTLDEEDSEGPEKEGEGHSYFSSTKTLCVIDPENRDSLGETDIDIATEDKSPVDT
Summary of the method: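 Cell-based read-out of cAMP via a modified cyclic nucleotide-gated channel and membrane potential dye (535/590 nm) in HEK293 cells expressing PDE4 endogenously. Compounds tested up to 22.9 uM final; 100 uM RO 20-1724 reference.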

[18] = NFAT Signaling Pathway (AID 444; active = well fitted curve in either direction with a large enough effect, not every such curve was filed as active); details: Jurkat NFAT-bla M1, carbachol, beta-lactamase ratio, 5 h; at 17.2 µM (top of the series)
Summary of the method: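 Jurkat cells with NFAT-driven β-lactamase reporter and co-expressed M1 receptor, stimulated with carbachol (final 1 uM, ~EC50), compound titration, 5 h at 37 °C. CCF4 loaded 1 h at RT; 460/530 nm ratio gave %activity and AC50.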

[19] = molecular target: Cytochrome P450 3A4 (Homo sapiens) (UniProt P08684); experiment: qHTS Assay for Activators of Cytochrome P450 3A4 (AID 885); also: nearly all actives have a fitted effect of over 65% in size; also: potency is read from the fitted curve at half-maximal effect
Summary of the method: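 Signal was normalized against complete inhibition by 57 uM ketoconazole. The reaction used 20nM CYP3A4 with 25uM Luciferin-PPXE, 10-min compound preincubation and a 60-min NADPH-supported step at RT.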

[20] = test system: CP286; experiment: qHTS profiling for inhibitors of Plasmodium falciparum proliferation (AID 504749); also: nearly all actives have a fitted effect of over 60% in size; also: potency is read from the fitted curve at half-maximal effect;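 as to activity, negative = inhibition: 0% = DMSO vehicle and full inhibition = artemisinin control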; details: P. falciparum in erythrocytes, SYBR Green DNA, 72 h; series mostly up to 28.7 µM
Summary of the method: as §1

[21] = measured here: cell count channel max response
[22] = measured here: lipid channel max response

## CCC(C)C1O[C@]2(C=CC1C)CC1CC(C/C=C(\C)[C@H](OC3CC(OC)C(O[C@H]4CC(OC)[C@@H](O)C(C)O4)C(C)O3)[C@@H](C)/C=C/C=C3\COC4C(O)C(C)=C[C@H](C(=O)O1)[C@@]34O)O2 (some centres not stated)
[1]
  Potency: inactive
[2]
  Potency: inactive
[3]
  Potency: inactive
[4]; at 57.5 µM (top of the series)
  activity change, negative = inhibition: -5.38% (inactive)
[4]; [21]
  max response: -1.86%
[4]; [22]
  max response: -6.99%
[5]
  Potency: inactive
[6]
  Potency: inactive
[7]; parasite line A
  Potency: 4.47 µM (active)
[7]; parasite line B
  Potency: 8.91 µM (active)
[8]
  Potency: 19 µM (active)
[9]
  Potency: 12 µM (active)
[10]
  Potency: 10 µM (active)

## CC(=O)O[C@H]1C[C@@H](O[C@@H]2[C@H](C)O[C@H](O[C@@H]3[C@H](C)O[C@H](O[C@@H]4CC[C@@]5(C)[C@@H](CC[C@]6(C)[C@]5(C)C[C@H](O)[C@]5(C)[C@@H](C7=CC(=O)OC7)CC[C@@]56O)C4)C[C@@H]3O)C[C@@H]2O)O[C@@H](C)[C@H]1O[C@H]1O[C@@H](CO)[C@@H](O)[C@@H](O)[C@@H]1O
[11]
  Potency: > 20.6 µM (inactive)
[12]
  outcome: inactive
[4]; at 25.7 µM (top of the series)
  activity change, negative = inhibition: -1.77% (inactive)
[4]; [21]
  max response: -6.91%
[4]; [22]
  max response: -8.38%
[13]
  Potency: inactive

## CC1=CC(=O)C2=C(C)C[C@@H](O)[C@@H]3[C@@H](OC(=O)[C@H]3C)[C@H]12
[14]
  outcome: inactive
[15]
  outcome: inactive
[11]
  Potency: > 20.6 µM (inactive)
[16]
  Potency: > 20.6 µM (inactive)
[12]
  outcome: inactive
[17]
  Potency: inactive
[4]; at 25.7 µM (top of the series)
  activity change, negative = inhibition: -1.62% (inactive)
[4]; [21]
  max response: -12.9%
[4]; [22]
  max response: -12%
[13]
  Potency: inactive

## CN1CCC2=C[C@H](O)[C@@H]3OC(=O)c4cc5c(cc4[C@H]3[C@H]21)OCO5
[14]
  outcome: inactive
[15]
  outcome: inactive
[11]
  Potency: > 20.6 µM (inactive)
[16]
  Potency: > 20.6 µM (inactive)
[12]
  outcome: inactive
[17]
  Potency: inactive
[4]; at 25.7 µM (top of the series)
  activity change, negative = inhibition: 0.357% (inactive)
[4]; [21]
  max response: -2.84%
[4]; [22]
  max response: -1.93%

## C[N+]1(C)CCO[C@](O)(c2ccc(-c3ccc([C@]4(O)C[N+](C)(C)CCO4)cc3)cc2)C1
[18]
  activity change, negative = inhibition: -13.9% (inactive)
[15]
  outcome: inactive
[11]
  Potency: > 20.6 µM (inactive)
[16]
  Potency: > 20.6 µM (inactive)
[12]
  outcome: inactive
[17]
  Potency: inactive
[4]; at 25.7 µM (top of the series)
  activity change, negative = inhibition: -0.651% (inactive)
[4]; [21]
  max response: 6.3%
[4]; [22]
  max response: 5.83%

## CC(=O)O[C@H]1CC[C@@]2(C)C(=CC[C@@H]3[C@H]2CC[C@]2(C)C(=O)CC[C@H]32)C1
[14]
  outcome: inactive
[15]
  outcome: inactive
[11]
  Potency: > 20.6 µM (inactive)
[16]
  Potency: > 20.6 µM (inactive)
[12]
  outcome: inactive
[17]
  Potency: inactive
[1]
  Potency: inactive
[19]
  Potency: 12.6 µM (active)
[4]; at 25.7 µM (top of the series)
  activity change, negative = inhibition: -0.861% (inactive)
[4]; [21]
  max response: -9.47%
[4]; [22]
  max response: -12.6%
[5]
  Potency: inactive
[6]
  Potency: inactive
[7]; parasite line A
  activity, negative = inhibition: 8.47% (inactive)
[7]; parasite line B
  activity, negative = inhibition: 10.9% (inactive)
[8]
  Potency: inactive
[9]
  Potency: inactive
[20]
  Potency: inactive
[10]
  Potency: inactive

## O=C1C=C2C=CC3C[C@@]2(O1)C1CCCCN31 (some centres not stated)
[19]
  Potency: inactive
[4]; at 57.5 µM (top of the series)
  activity change, negative = inhibition: 4.29% (inactive)
[4]; [21]
  max response: 5.82%
[4]; [22]
  max response: 10.8%
[5]
  Potency: inactive
[6]
  Potency: inactive
[7]; parasite line A
  Potency: 11.2 µM (active)
[7]; parasite line B
  Potency: 8.91 µM (active)
[9]
  Potency: 13.5 µM (active)
[20]
  Potency: 11.2 µM (active)
[10]
  Potency: 8.91 µM (active)
